# Results: the supplement of paper PMC9262897, “Low-cost anti-mycobacterial drug discovery using engineered E. coli” (Nature Communications, 2022)
# Where a name gives a salt, the structure may show the parent alone. ± gives the standard deviation of the averaged measurements.
# Assays:
# Assay in all cases: growth (OD600 after 10 h); higher = more growth (less inhibition)
# [1] = test system: E. coli TESEC Alr+ wild-type control; settings: compound 0.1 mM; raw OD600 reference: median of DMSO wells 0.241, cell-free background 0.041
# Method: (§1)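 TESEC Mtb Alr E. coli, or the Alr+ wild-type control, in 384-well plates with Prestwick library compounds at 0.1 mM and 1% DMSO, across arabinose induction levels of 1E3 to 1E7 nM. Growth is read as OD600 after 10 h at 37 °C in triplicate biological replicates.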
# E. coli TESEC Mtb Alr [2] = settings: compound 0.1 mM
# Method: as §1
# E. coli TESEC Mtb Asd = settings: compound 0.1 mM
# Method: (§2)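 TESEC E. coli strains in which the native enzyme is deleted and replaced by arabinose-inducible Mtb Asd, DapB, CysH or TrpD, each grown in its selective medium. Strains were screened against the Prestwick library at 0.1 mM and 1% DMSO in 384-well format at low and high arabinose induction. Growth is read as OD600 after 10 h in triplicate.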
# E. coli TESEC Mtb DapB = settings: compound 0.1 mM
# Method: as §2
# [3] = test system: E. coli TESEC Alr+ wild-type control; settings: compound 0.1 mM; raw OD600 reference: median of DMSO wells 0.49, cell-free background 0.052
# Method: (§3)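 TESEC Mtb Alr E. coli (ΔaraC ΔtolC ΔentC Δalr ΔdadX, arabinose-inducible Mtb Alr) or the Alr+ wild-type control strain, grown in defined M9-fructose medium without D-alanine in 96-well plates with Prestwick library compounds at 0.1 mM and 1% DMSO. Low Alr induction is 0.1 µM arabinose and high induction is 10 mM arabinose.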
# E. coli TESEC Mtb Alr [4] = settings: compound 0.1 mM; remark: listed apart in the source
# Method: as §3
# [5] = arabinose 1000 nM, raw OD600 reference: median of DMSO wells 0.294, cell-free background 0.041
# [6] = arabinose 10000 nM, raw OD600 reference: median of DMSO wells 0.264, cell-free background 0.041
# [7] = arabinose 100000 nM, raw OD600 reference: median of DMSO wells 0.201, cell-free background 0.041
# [8] = arabinose 1000000 nM, raw OD600 reference: median of DMSO wells 0.193, cell-free background 0.041
# [9] = arabinose 10000000 nM, raw OD600 reference: median of DMSO wells 0.146, cell-free background 0.041
# [10] = arabinose induction (level): High, raw OD600 reference: median of DMSO wells 0.331, cell-free background 0.041
# [11] = arabinose induction (level): Low, raw OD600 reference: median of DMSO wells 0.417, cell-free background 0.041
# [12] = arabinose induction (level): High, raw OD600 reference: median of DMSO wells […], cell-free background 0.041
# [13] = arabinose induction (level): Low, raw OD600 reference: median of DMSO wells 0.227, cell-free background 0.041
# [14] = arabinose 100 nM, raw OD600 reference: median of DMSO wells 0.413, cell-free background 0.052
# [15] = arabinose 10000000 nM, raw OD600 reference: median of DMSO wells […], cell-free background 0.052
Structure (SMILES),growth [1],growth (E. coli TESEC Mtb Alr [2]; [5]),growth (E. coli TESEC Mtb Alr [2]; [6]),growth (E. coli TESEC Mtb Alr [2]; [7]),growth (E. coli TESEC Mtb Alr [2]; [8]),growth (E. coli TESEC Mtb Alr [2]; [9]),growth (E. coli TESEC Mtb Asd; [10]),growth (E. coli TESEC Mtb Asd; [11]),growth (E. coli TESEC Mtb DapB; [12]),growth (E. coli TESEC Mtb DapB; [13]),growth [3],growth (E. coli TESEC Mtb Alr [4]; [14]),growth (E. coli TESEC Mtb Alr [4]; [15])
O=C1c2ccccc2C(=O)C1c1ccccc1 [Phenindione],0.243 ± 0.0053,0.298 ± 0.0061,0.268 ± 0.011,0.197 ± 0.03,0.166 ± 0.0028,0.147 ± 0.004,0.226 ± 0.037,0.321 ± 0.023,0.194 ± 0.0095,0.227 ± 0.017,0.488 ± 0.05,0.408 ± 0.0092,0.302 ± 0.025
CS(=O)(=O)OCCCCOS(C)(=O)=O [Busulfan],0.241 ± 0.017,0.287 ± 0.025,0.272 ± 0.0066,0.233 ± 0.026,0.184 ± 0.0057,0.139 ± 0.0018,0.378 ± 0.022,0.414 ± 0.036,0.209 ± 0.0074,0.286 ± 0.024,0.445 ± 0.033,0.4123 ± 0.004,0.362 ± 0.029
Cc1cnc(C(=O)NCCc2ccc(S(=O)(=O)NC(=O)NC3CCCCC3)cc2)cn1 [Glipizide],0.252 ± 0.0045,0.289 ± 0.0034,0.263 ± 0.0066,0.193 ± 0.019,0.183 ± 0.0084,0.141 ± 0.0039,0.341 ± 0.084,0.406 ± 0.029,0.199 ± 0.032,0.256 ± 0.042,0.506 ± 0.049,0.419 ± 0.0083,0.222 ± 0.025
CCN(CC)C(=O)c1ccc(O)c(OC)c1 [Ethamivan],0.24 ± 0.0033,0.295 ± 0.0045,0.249 ± 0.0036,0.232 ± 0.013,0.181 ± 0.0058,0.138 ± 0.0057,0.388 ± 0.079,0.397 ± 0.041,0.196 ± 0.0081,0.2251 ± 0.0019,0.543 ± 0.12,0.406 ± 0.013,0.356 ± 0.02
Cc1cc(-n2c(=O)[nH]c(=O)n(C)c2=O)ccc1Oc1ccc(SC(F)(F)F)cc1 [Toltrazuril],0.0494 ± 0.013,0.0602 ± 0.032,0.0431 ± 0.006,0.0449 ± 0.0059,0.0576 ± 0.031,0.0455 ± 0.0035,0.0752 ± 0.012,0.203 ± 0.057,0.227 ± 0.017,0.254 ± 0.016,0.137 ± 0.043,0.0828 ± 0.028,0.0543 ± 0.0016
CCN(CC)CCNC(=O)c1cc(Cl)c(N)cc1OC [Metoclopramide monohydrochloride],0.2268 ± 0.0011,0.278 ± 0.016,0.252 ± 0.017,0.195 ± 0.015,0.179 ± 0.0077,0.144 ± 0.0028,0.252 ± 0.015,0.485 ± 0.011,0.193 ± 0.01,0.221 ± 0.018,0.633 ± 0.05,0.409 ± 0.0098,0.358 ± 0.0081
Nc1ccc(S(=O)(=O)Nc2nccs2)cc1 [Sulfathiazole],0.244 ± 0.013,0.275 ± 0.013,0.203 ± 0.0029,0.202 ± 0.029,0.125 ± 0.0031,0.142 ± 0.006,0.377 ± 0.045,0.384 ± 0.032,0.197 ± 0.012,0.199 ± 0.025,0.5194 ± 0.0026,0.422 ± 0.013,0.343 ± 0.02
Cc1ccsc1/C=C/C1=NCCCN1C [Morantel tartrate],0.248 ± 0.0087,0.306 ± 0.0079,0.252 ± 0.0038,0.204 ± 0.012,0.176 ± 0.0069,0.1525 ± 0.00097,0.358 ± 0.016,0.379 ± 0.034,0.205 ± 0.038,0.294 ± 0.089,0.513 ± 0.029,0.409 ± 0.0089,0.259 ± 0.17
CC(=O)S[C@@H]1CC2=CC(=O)CC[C@]2(C)[C@H]2CC[C@@]3(C)[C@@H](CC[C@@]34CCC(=O)O4)[C@H]12 [Spironolactone],0.121 ± 0.0068,0.0986 ± 0.051,0.0753 ± 0.0019,0.0921 ± 0.027,0.06897 ± 0.00051,0.112 ± 0.0019,0.167 ± 0.021,0.313 ± 0.041,0.1363 ± 0.001,0.178 ± 0.018,0.331 ± 0.022,0.389 ± 0.026,0.0959 ± 0.016
CNCC[C@@H](Oc1cccc2ccccc12)c1cccs1 [(R)-Duloxetine hydrochloride],0.11 ± 0.038,0.0692 ± 0.004,0.04907 ± 0.00032,0.0556 ± 0.002,0.0447 ± 0.0038,0.0466 ± 0.0019,0.106 ± 0.066,0.0934 ± 0.04,0.0757 ± 0.0014,0.0799 ± 0.007,0.503 ± 0.049,0.4098 ± 0.0032,0.272 ± 0.011
CC(=O)c1ccc2c(c1)N(CCCN1CCC(CCO)CC1)c1ccccc1S2 [Piperacetazine],0.161 ± 0.0078,0.183 ± 0.0095,0.276 ± 0.015,0.222 ± 0.0061,0.115 ± 0.0049,0.133 ± 0.0052,0.175 ± 0.0042,0.222 ± 0.015,0.203 ± 0.016,0.243 ± 0.023,0.405 ± 0.0056,0.3984 ± 0.0027,0.27 ± 0.039
CCOC(=O)[C@H](CCc1ccccc1)N[C@@H](C)C(=O)N1Cc2ccccc2C[C@H]1C(=O)O [Quinapril HCl],0.218 ± 0.012,0.29 ± 0.0069,0.2807 ± 0.0024,0.155 ± 0.012,0.21 ± 0.0061,0.144 ± 0.0052,0.246 ± 0.03,0.403 ± 0.052,0.155 ± 0.012,0.165 ± 0.0056,0.477 ± 0.15,0.384 ± 0.015,0.309 ± 0.011
O=C(O)c1ccccc1C(=O)Nc1ccc(S(=O)(=O)Nc2nccs2)cc1 [Phthalylsulfathiazole],0.245 ± 0.0086,0.298 ± 0.011,0.266 ± 0.022,0.198 ± 0.02,0.184 ± 0.0082,0.166 ± 0.0046,0.468 ± 0.023,0.445 ± 0.036,0.212 ± 0.016,0.239 ± 0.01,0.47 ± 0.037,0.405 ± 0.019,0.333 ± 0.0071
O=c1[nH]c(=O)n([C@H]2C[C@H](O)[C@@H](CO)O2)cc1I [Idoxuridine],0.2463 ± 0.002,0.285 ± 0.0078,0.268 ± 0.012,0.206 ± 0.0098,0.203 ± 0.0061,0.15 ± 0.0075,0.257 ± 0.057,0.276 ± 0.032,0.185 ± 0.0093,0.202 ± 0.03,0.483 ± 0.064,0.369 ± 0.032,0.376 ± 0.021
Cc1[nH]cnc1CN1CCc2c(c3ccccc3n2C)C1=O [Alosetron hydrochloride],0.197 ± 0.0093,0.26 ± 0.0044,0.233 ± 0.014,0.225 ± 0.0049,0.178 ± 0.008,0.1498 ± 0.001,0.287 ± 0.076,0.263 ± 0.027,0.196 ± 0.017,0.262 ± 0.041,0.563 ± 0.075,0.387 ± 0.012,0.289 ± 0.0097
CCOc1ccc(Cc2nccc3cc(OCC)c(OCC)cc23)cc1OCC [Ethaverine hydrochloride],0.0471 ± 0.00059,0.0509 ± 0.0018,0.0528 ± 0.018,0.0664 ± 0.025,0.0659 ± 0.033,0.0686 ± 0.015,0.228 ± 0.0076,0.1635 ± 0.0016,0.156 ± 0.0076,0.165 ± 0.017,0.377 ± 0.051,0.403 ± 0.0076,0.0633 ± 0.0024
